Reference: article PMC7819943, “Rice protein-binding microarrays: a tool to detect cis-acting elements near promoter regions in rice”
In all, about 39,000 sequences were measured (“fluorescence intensity (a.u.)”: median about 4,300, highest 2% from about 39,000 on). This is one part of a sample in which the highest values are shown more often than they occur.

Biological target: T1, OsSMF1 (Oryza sativa, UniProt Q6ZLB0 1-436)
T1 sequence: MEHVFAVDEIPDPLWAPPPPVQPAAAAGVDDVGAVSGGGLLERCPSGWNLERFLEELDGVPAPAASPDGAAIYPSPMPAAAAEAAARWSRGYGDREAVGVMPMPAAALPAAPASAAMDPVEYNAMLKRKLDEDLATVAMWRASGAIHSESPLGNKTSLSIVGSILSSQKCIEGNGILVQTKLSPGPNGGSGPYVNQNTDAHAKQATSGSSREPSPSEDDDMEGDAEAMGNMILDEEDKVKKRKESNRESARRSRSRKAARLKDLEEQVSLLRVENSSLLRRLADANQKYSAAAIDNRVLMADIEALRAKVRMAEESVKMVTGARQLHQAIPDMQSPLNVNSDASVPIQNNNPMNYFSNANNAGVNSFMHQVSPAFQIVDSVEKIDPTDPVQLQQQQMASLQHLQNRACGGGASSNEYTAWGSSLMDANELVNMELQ
Assay: protein-binding microarray (RPBM); PBS, 2% BSA, 51.3 ng/ul salmon testes DNA, 50 uM zinc acetate, 200 nM TF, 25 C, 1 h; high values mean tight binding
Details: protein: recombinant; tags: N-terminal polyhistidine and DsRed monomer fusion (pET32a); chain copies: 2; label: CyDye5-dUTP incorporated in the synthesized complementary strand; 3' TTTTT single-stranded linker to array surface; dsDNA, one strand shown
In short: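 For the binding signal, per-feature fluorescence intensity was read in arbitrary units on an Axon 4000B scanner. Before scanning, a 2% BSA-blocked custom Agilent array made double-stranded with Cy5-dUTP was washed after 1 h at 25 °C with 200 nM protein and 50 µM zinc acetate. The proteins were Ni–NTA-purified transcription factors with N-terminal polyhistidine and DsRed fusions, expressed in E. coli BL21-CodonPlus.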

Row | Sequence | binding signal
1 | ACTGACATCGAGGCCCCACGTGTCAGTGACCCAGTTCTTTCGGAGTCACCTAGTGCAG | 13400 fluorescence intensity (a.u.)
2 | TTTACTGTAGCACCACATTGTCAAATTATGACGTAATTAGCGGAGTCACCTAGTGCAG | 5440 fluorescence intensity (a.u.)
3 | TACAGATCGATGCGACACTCTGACACGTTACGCTCTCTCTCGGAGTCACCTAGTGCAG | 6440 fluorescence intensity (a.u.)
4 | AGTTGATAAATTTCAGAAAATTTTGATGACAAAGCAAAGCCGGAGTCACCTAGTGCAG | 5580 fluorescence intensity (a.u.)
5 | CGAGGATTTGAGATCTGAGATGGCACGGACACTAGACAACCGGAGTCACCTAGTGCAG | 3440 fluorescence intensity (a.u.)
6 | GAATAGCTGCTTGTTAACTAGGGATTAGAGGTGGGGTTTTCGGAGTCACCTAGTGCAG | 17400 fluorescence intensity (a.u.)
7 | AAACGCCAACGCCATACTCCACCTGACCTCACACTCGCACCGGAGTCACCTAGTGCAG | 3290 fluorescence intensity (a.u.)
8 | GGCTAGCGTACAGGTTAAAACGTGTCGGAATCGTCAGCGCCGGAGTCACCTAGTGCAG | 4110 fluorescence intensity (a.u.)
9 | TATAGAATTTTCTCTTAAAATACTTATCCGATTTATGATCCGGAGTCACCTAGTGCAG | 54100 fluorescence intensity (a.u.)
10 | CTAATATGGATAGATTGAAACATCAAGGACTAAACTGAGCCGGAGTCACCTAGTGCAG | 3460 fluorescence intensity (a.u.)
11 | AACGTGCCACTTTACCTGACGTGATGAAACAATATTATCACGGAGTCACCTAGTGCAG | 3320 fluorescence intensity (a.u.)
12 | CATTTTGTACTTTGACAAGTATTTAATATTTGCCAGTAGTCGGAGTCACCTAGTGCAG | 65100 fluorescence intensity (a.u.)
13 | GCGAAGAACGCTTGCACTTGTGTGCAGCGACGCGCGAATTCGGAGTCACCTAGTGCAG | 4440 fluorescence intensity (a.u.)
14 | CTTGTCTAGTCCAGGACAACTGGGATGATTGAGCACCAGTCGGAGTCACCTAGTGCAG | 3170 fluorescence intensity (a.u.)
15 | GAGCTCCGCCAGTACGAGTACAGACCCAGCTTCGCCGGCGCGGAGTCACCTAGTGCAG | 3580 fluorescence intensity (a.u.)
16 | GACCCAGCAAGCAAGAGCGTCTAGTCACCTCAACCACGAACGGAGTCACCTAGTGCAG | 6180 fluorescence intensity (a.u.)
17 | TATGAAATATCCCATCCTATCATAGATTATTATATTACGACGGAGTCACCTAGTGCAG | 26400 fluorescence intensity (a.u.)
18 | TTGAGATATAATTGCTACGTAAGTGCCACGTCAATGCCACCGGAGTCACCTAGTGCAG | 21400 fluorescence intensity (a.u.)
19 | AACTGCAGCAATATCACTCCCTCCAAATCAGCACATGCATCGGAGTCACCTAGTGCAG | 3560 fluorescence intensity (a.u.)
20 | GCCAATGCCATGTCCTCTGCGGCCTGCTTGCTGGTGAACTCGGAGTCACCTAGTGCAG | 46600 fluorescence intensity (a.u.)
21 | ATGATGATGATCCTGATCCTGATCTTCCTCCTCGATCGACCGGAGTCACCTAGTGCAG | 42700 fluorescence intensity (a.u.)
22 | AATAAATAGGCCTGACGTGAGGCCCACTCGCCACGTCAGCCGGAGTCACCTAGTGCAG | 44900 fluorescence intensity (a.u.)
23 | GCCGTGGGAATGGCTGAGGATTAGTGCGCCACGTCAGCAACGGAGTCACCTAGTGCAG | 37300 fluorescence intensity (a.u.)

Row | Sequence | binding signal
24 | TCCCTTGACGGTTTTGGCTGACGTGGCGCCTAGGTGGCTACGGAGTCACCTAGTGCAG | 30000 fluorescence intensity (a.u.)
25 | AGTTCAAGAAAACTTTATATTCAAACAAGAAAATTGGGGCCGGAGTCACCTAGTGCAG | 40900 fluorescence intensity (a.u.)
26 | ACCATATGACTTATATATCTGTCGTCAGCTCATTTCTATGCGGAGTCACCTAGTGCAG | 7290 fluorescence intensity (a.u.)
27 | GGTTTTAGCTGACGTGGCGCCTACGTGACAGTGTTGACCCCGGAGTCACCTAGTGCAG | 32700 fluorescence intensity (a.u.)
28 | GACACGTATGATTTGTGTGGTAGTACATAGCACGCACGCACGGAGTCACCTAGTGCAG | 35800 fluorescence intensity (a.u.)
29 | ACTAATTGTGGCCATGTTCATCGTGCAGTTCCTTGGATCTCGGAGTCACCTAGTGCAG | 17300 fluorescence intensity (a.u.)
30 | TTTGACTCCGATTTTATCCGACGTGGCAGCTGACTCAGCGCGGAGTCACCTAGTGCAG | 25300 fluorescence intensity (a.u.)
31 | TACTTTCGTTTGCAAATATGCGGAATGATGGGGCTGTTTCCGGAGTCACCTAGTGCAG | 3700 fluorescence intensity (a.u.)
32 | ATTGCTTTATATGGTTATTTAAGTTTATTTTGCATCCCTACGGAGTCACCTAGTGCAG | 22600 fluorescence intensity (a.u.)
33 | CTCCTCTTCCCTTCCCTTCTCTCTTTTCTTTTCTCTCACACGGAGTCACCTAGTGCAG | 28600 fluorescence intensity (a.u.)
34 | GATTAAAACCAAAACTCATGATGGAAGTGGATGCATTTGCCGGAGTCACCTAGTGCAG | 25500 fluorescence intensity (a.u.)
35 | CTCCCTAGTCCACAAAACCTAGTGACGCGGCGAAACCCAACGGAGTCACCTAGTGCAG | 5660 fluorescence intensity (a.u.)
36 | CTTTTGGCAAAATCCGTGATGCAGCATCGATCCCTGTCAACGGAGTCACCTAGTGCAG | 39800 fluorescence intensity (a.u.)
37 | CACACAGCCGCCCTTGCCGACCGCCACCGCCGCAACCGCACGGAGTCACCTAGTGCAG | 3300 fluorescence intensity (a.u.)
38 | AGCTAAAATAAACTTTACCAAATTTTGGCAATGCCAAAATCGGAGTCACCTAGTGCAG | 51800 fluorescence intensity (a.u.)
39 | CTCCTGGTACGCCTCGCTCAGCTCGTCCACCGTCGCCTCCCGGAGTCACCTAGTGCAG | 3750 fluorescence intensity (a.u.)
40 | GAGCGCGAGCTGCTCTCCTCTCCTCCCGCCCCGCGTCGCCCGGAGTCACCTAGTGCAG | 11500 fluorescence intensity (a.u.)
41 | CGATGGCTGCCACTGCCAACGTCAAGCTCCTCTCCGACGGCGGAGTCACCTAGTGCAG | 3850 fluorescence intensity (a.u.)
42 | TATTAATTTCCAAATAAATTGCTATGTCAATGCCACGTCACGGAGTCACCTAGTGCAG | 40900 fluorescence intensity (a.u.)
43 | TGCTGCCAGAGTCAGTAGGTGCCCTCTTCCACCTGCAGACCGGAGTCACCTAGTGCAG | 3270 fluorescence intensity (a.u.)
44 | TAACCATGGTCTTGCCTACGTGGCGTGCCACGTAGACGATCGGAGTCACCTAGTGCAG | 34300 fluorescence intensity (a.u.)
45 | TATCAAAATCCACTGCAACATTTAATACATACATAGTGAACGGAGTCACCTAGTGCAG | 21300 fluorescence intensity (a.u.)
46 | GATTGATGAGGCCGCAAAGCCTGGCTGCCTGCCTGCTTCTCGGAGTCACCTAGTGCAG | 54300 fluorescence intensity (a.u.)
